According to PubChem BioAssay (Tox21):
Records with an inconclusive call do not appear. Calls of active or inactive are those of the source. The call rests on the fitted dose curve; in most records, active means well fitted activation curve with a large enough effect in the signal ratio in the repeat runs, with a control signal flat (not every such curve was filed as active); inconclusive means weak or mixed curves; inactive means flat fitted curve, though single readings scatter; the % refers to the signal ratio.

Assay: qHTS assay for small molecule activators of the heat shock response signaling pathway (AID 743210)
Conditions: HeLa HSE-bla reporter, beta-lactamase ratio, 5 h; series mostly up to 62.6 µM; activation: at the top concentration
Source text: U.S. Tox21 Program National Center for Advancing Translational Sciences [NCATS] NIH Chemical Genomics Center [NCGC] U.S. Environmental Protection Agency [EPA] National Institutes of Environmental Health Sciences [NIEHS] National Toxicology Program [NTP] U.S. Food and Drug Administration [FDA] Tox21 Assay Overview: Various chemicals, environmental and physiological stress conditions may lead to the activation of heat shock response/ unfolded protein response (HSR/UPR). There are three heat shock transcription factors (HSFs) (HSF-1, -2, and -4) mediating transcriptional regulation of the human HSR. To identify the compounds that activate HSR signaling, HSE-bla HeLa cell line (Invitrogen, Carlsbad, CA, USA) containing a beta-lactamase reporter gene under the control of the heat shock response elements was used to screen the Tox21 10K compound library.
Tox21 Assay Protocol Summary: The CellSensor HSE-bla HeLa cells (Invitrogen, Carlsbad, CA, USA) were dispensed at 1500 cells/6uL/well into 1536-well black wall/clear bottom plates using a Multidrop combi (Thermo Fisher Scientific, Waltham, MA) dispenser. After the assay plates were incubated at 37 C and 5% CO2 overnight, 23 nL of compounds dissolved in DMSO, positive controls or DMSO only was transferred to the assay plate by a Pintool station (Kalypsys, San Diego, CA). The plates were incubated at 37 C for 5 h. After 1 uL of LiveBLAzerTM B/G FRET substrate was added using a Flying Reagent Dispenser (Beckman Coulter, Indianapolis, IN, USA), the plates were incubated at room temperature for 2.5 h, and fluorescence intensity was measured by an Envision plate reader (PerkinElmer, Shelton, CT).
On the % scale 0 is the no-effect control and ±100 the full control effect.

Row | Structure (SMILES) | activation
1 | Cc1c(C(=O)c2c[nH]n(C)c2=O)ccc(S(C)(=O)=O)c1C1=NOCC1 | 0.36% [at 29.1 µM] (inactive)
2 | O=C(Cn1ccnc1[N+](=O)[O-])NCc1ccccc1 | -0.075% (inactive)
3 | CN(C)C(C)(C)CO | 0.0695% (inactive)
4 | CCN(CC)CCN | 0.724% (inactive)
5 | COc1cc(/C=C/C(N)=O)cc(OC)c1OC | 0.0281% (inactive)
6 | C/C(CC(C)C)=N\O | 0.329% (inactive)
7 | CCCCCCCCCOC(=O)c1ccccc1C(=O)OCCCCCCCCC | -0.651% (inactive)
8 | CC1CCc2c(N3CCC(O)CC3)c(F)cc3c(=O)c(C(=O)O)cn1c23 (stereo not given) | 0.0151% (inactive)
9 | [O-][n+]1cccc(/C(Cl)=N/OC[C@@H](O)CN2CCCCC2)c1 | 0.223% (inactive)
10 | CC(=O)CCc1ccc(OC(C)=O)cc1 | -0.597% (inactive)
11 | O=C1c2ccccc2C(=O)c2cc(Cl)ccc21 | -0.0238% [at 5.95 µM] (inactive)
12 | COc1nc(N)nc2nc[nH]c12 | 0.831% (inactive)
13 | CC(O)CC(C)O (stereo not given) | -1.2% (inactive)
14 | CO/N=C(/C(=O)N[C@@H]1C(=O)N2C(C(=O)[O-])=C(C[n+]3ccn4ncccc43)CS[C@H]12)c1nsc(N)n1 | 1.79% (inactive)
15 | CC/C(C)=N\O[Si](C)(O/N=C(\C)CC)O/N=C(\C)CC | 0.0573% [at 81.1 µM] (inactive)
16 | Cc1ccc(N)cc1S(=O)(=O)O | 0.0846% (inactive)
17 | CC(=O)CC(=O)OC(C)(C)C | -1.28% (inactive)
18 | N[C@@H](Cc1ccc(O)cc1)C(=O)O | 0.612% [at 13.2 µM] (inactive)
19 | Cc1ncc([N+](=O)[O-])n1CC(C)O (stereo not given) | -0.232% (inactive)
20 | Nc1nnnn1-c1ccccc1 | 0.32% (inactive)

Row | Structure (SMILES) | activation
21 | CCC(C)C(=O)OCCc1ccccc1 (stereo not given) | -0.129% (inactive)
22 | Cc1ccc2c(c1)C(=O)c1ccccc1C2=O | -1.49% (inactive)
23 | c1ccc2cnccc2c1 | -1.73% (inactive)
24 | O/N=C/C=N/O | -0.0347% (inactive)
25 | CCOCCOCC | -0.553% [at 81.1 µM] (inactive)
26 | O=S(=O)(O)c1ccc2c(N=Nc3ccc(S(=O)(=O)O)c4ccccc34)c(O)c(S(=O)(=O)O)cc2c1 | -0.859% [at 5.95 µM] (inactive)
27 | CC1OCCC1=O (stereo not given) | -0.717% (inactive)
28 | CC(=O)O[C@H]1C[C@@H]2CC[C@@]1(C)C2(C)C | 0.834% (inactive)
29 | Cc1cc(-c2ccccc2)nnc1NCCN1CCOCC1 | -1.35% (inactive)
30 | Cn1nnc2c(C(N)=O)ncn2c1=O | -1.65% (inactive)
31 | CCCCCCCCCCCCCCCCCC#N | -1.8% [at 81.1 µM] (inactive)
32 | CC(C)Cn1cnc2c1c(=O)n(C)c(=O)n2C | 0% (inactive)
33 | CO[Si](CCCn1c(=O)n(CCC[Si](OC)(OC)OC)c(=O)n(CCC[Si](OC)(OC)OC)c1=O)(OC)OC | 3.3% (inactive)
34 | COc1cc2c(cc1OC)C(=O)C(CC1CCN(Cc3ccccc3)CC1)C2 (stereo not given) | -0.625% (inactive)
35 | CCC(=O)c1c(O)cc(O)cc1O | -0.904% (inactive)
36 | CC(CO)(CO)CO | 1.01% [at 81.1 µM] (inactive)
37 | O=Cc1ccccc1Cl | -0.347% (inactive)
38 | CC(C)OC(=O)CCC(=O)OC(C)C | 4.98% (inactive)
39 | Nc1nc(-c2ccccc2)c(Br)c(=O)[nH]1 | -1.67% (inactive)
40 | CCO[Si](CC)(OCC)OCC | -0.21% (inactive)
